An excerpt weighted towards active compounds, which were near 1.6% of everything screened.
KCNQ2 pot: enhances the rat KCNQ2 potassium channel | CHO-K1 KCNQ2, FluxOR thallium flux fluorescence; active compounds read high | AID 2239 | B-score at 10 µM | 310,000 compounds, 0.54% hits | O88943;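 active means fluorescence ratio B-score at least 3 SD of library B-scores, with initial fluorescence B-score within 3 of them, cut at about 5.3 in these data; same plate scores as AID 2156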;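 further: B-score of peak minus minimum over baseline fluorescence ratio after K+ and Tl+ stimulus; positive B-score means potentiation of KCNQ2 with more thallium influx and brighter signal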
KCNQ2 inh: inhibitors of rat KCNQ2 potassium channel. 310,000 compounds, 1.1% hits. AID 2156. O88943. B-score at 10 µM. CHO-K1 KCNQ2, FluxOR thallium flux, 20 min; active compounds read low;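 active means fluorescence ratio B-score at most minus 3 library SDs, with starting brightness B-score within 2 library SDs, cut at about -5.5 in these data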
Kir21 confirm: confirmation of mouse Kir2.1 potassium channel inhibitors | shares compounds with KCNQ2 pot | Kir2.1-expressing cells, FluxOR thallium flux fluorescence; active compounds read low | Tl flux remaining, % of negative control (active compounds read low), % at 10 µM | 2,300 compounds, 41% hits | AID 2032;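 active means Primary-screen hit whose thallium flux fell at least 3 control SD below untreated wells in both duplicates, with normal baseline fluorescence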
HEK293 ctr: parental HEK293 activity in Kir2.1 inhibitor counter-screen; shares compounds with KCNQ2 pot; parental HEK293 cells, FluxOR thallium flux fluorescence; 0% = unstimulated blank wells; FluxOR signal as % of negative control (100 = no effect), % at 10 µM; 2,300 compounds, 19% hits;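 active means dye signal at least 3 control SD above or below untreated wells in both duplicates, raw fluorescence within 3, either direction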;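 further: percent is based on the flux ratio of peak minus minimum fluorescence over baseline F0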
CHO-K1 Tl ctr: counter-screen for KCNQ2 potentiators: effect in parental CHO-K1 cells | shares compounds with KCNQ2 pot | FluxOR thallium flux fluorescence; zero = vehicle mean+3SD, 100% = vehicle-minus-blank window | activity increase over 3SD of controls, % at 10 µM | 1,200 compounds, 43% hits | AID 2282;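 active means signal rise of at least 3 SD above the untreated control mean, in both duplicate wells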;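 further: counter screen of KCNQ2 potentiator hits so any rise reflects channel-independent effects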
KCNQ1 pot spec: tests whether KCNQ2 potentiators also act on human KCNQ1; activation over 3SD threshold, % at 10 µM; CHO KCNQ1 stable, FluxOR thallium flux fluorescence; beyond 3SD, as % of vehicle-control signal; shares compounds with KCNQ2 pot; 1,200 compounds, 28% hits;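 active means fluorescence ratio rise of at least 3 SD of vehicle wells above their mean, in both replicate wells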
Target sequence (P51787 whole entry, looked up): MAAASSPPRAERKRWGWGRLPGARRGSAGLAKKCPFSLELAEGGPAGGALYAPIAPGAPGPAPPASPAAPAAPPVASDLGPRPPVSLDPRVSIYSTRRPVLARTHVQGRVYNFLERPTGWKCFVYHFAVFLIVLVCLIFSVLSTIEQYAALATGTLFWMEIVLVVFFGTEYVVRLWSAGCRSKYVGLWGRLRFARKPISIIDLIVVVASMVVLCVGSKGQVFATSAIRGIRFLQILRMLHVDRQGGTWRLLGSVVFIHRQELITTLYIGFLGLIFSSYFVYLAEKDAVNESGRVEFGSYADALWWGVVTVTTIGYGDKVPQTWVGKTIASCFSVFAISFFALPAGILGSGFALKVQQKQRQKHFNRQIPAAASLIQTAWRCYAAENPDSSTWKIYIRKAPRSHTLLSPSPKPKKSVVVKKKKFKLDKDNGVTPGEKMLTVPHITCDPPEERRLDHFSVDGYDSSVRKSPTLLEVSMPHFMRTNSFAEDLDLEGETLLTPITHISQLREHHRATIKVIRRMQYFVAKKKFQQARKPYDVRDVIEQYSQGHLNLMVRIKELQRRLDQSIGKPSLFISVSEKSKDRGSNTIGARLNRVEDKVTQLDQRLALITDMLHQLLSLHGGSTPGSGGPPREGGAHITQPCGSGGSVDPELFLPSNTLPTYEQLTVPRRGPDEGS
KCNQ2 pot confirm: rat KCNQ2 channel potentiator confirmation | potentiation, less the hit threshold, % at 10 µM | shares compounds with KCNQ2 pot | 1,200 compounds, 68% hits | CHO-KCNQ2 cells, FluxOR thallium flux fluorescence | AID 2287;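 active means fluorescence ratio rising 3 SD or more over the vehicle control mean in both replicates, plus primary screen hit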;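 further: peak minus minimum thallium fluorescence divided by baseline after K/Tl stimulus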
Kir21 spec: selectivity of KCNQ2 potentiators: effect on mouse Kir2.1 | 1,200 compounds, 2% hits | activity over 3SD threshold, % at 10 µM | shares compounds with KCNQ2 pot | HEK293 Kir2.1, FluxOR thallium flux fluorescence;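 active means fluorescence ratio rise of at least 3 SD above the vehicle-control mean, seen in both replicates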
KCNQ2 W236L pot: rat KCNQ2 W236L mutant potentiation by KCNQ2 potentiators; current increase over 3SD of negative controls (%), active compounds read high, % at 25 µM; 940 compounds, 10% hits; CHO KCNQ2-W236L, automated patch clamp current; shares compounds with KCNQ2 pot;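 active means current increase at least 3 SD of the untreated controls above them in both duplicate recordings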
Numbers stand for hits; i = inactive; nt = no result shown.

SMILES | KCNQ2 pot | KCNQ2 inh | Kir21 confirm | HEK293 ctr | others
CCCCN(C)C(=O)C1CCC(CNS(=O)(=O)c2ccc3c(c2)CC(C)N3C(=O)C2CC2)CC1 (configuration not stated) | nt | i | nt | nt
Cc1ccc(S(=O)(=O)NCC(C)n2cncn2)cc1C (configuration not stated) | i | i | nt | nt
CCOC(=O)c1sc2ncnc(NCc3ccco3)c2c1C | 14 | i | i | 238% | CHO-K1 Tl ctr=23;KCNQ1 pot spec=i;KCNQ2 pot confirm=47;Kir21 spec=i;KCNQ2 W236L pot=i
CC1=C(C(=O)Nc2ccccc2)C(c2ccco2)C(C#N)=C(SCC(=O)OC(C)C)N1 (configuration not stated) | i | i | nt | nt
OCC[C@@H]1C[C@@H](O)[C@H](O)[C@]2(CCc3ccccc3CO2)O1 | nt | i | nt | nt
CCn1cc(C(=O)NCCc2ccccc2)c(=O)c2cc(S(=O)(=O)N(C)C)ccc21 | i | i | i | i
CC1=NN(C(=O)c2ccccc2C)C(O)(c2ccc(Cl)cc2)C1 (configuration not stated) | 11.1 | i | i | i | CHO-K1 Tl ctr=21.8;KCNQ1 pot spec=i;KCNQ2 pot confirm=i;Kir21 spec=i
O=C(COc1ccc(Cl)cc1)NCCNC(=O)c1cnccn1 | nt | i | nt | nt
CC(=O)Cc1nsc(NC(=O)c2ccc(COc3ccccc3)o2)n1 | nt | i | nt | nt
O=[N+]([O-])c1c(Nc2cccc(O)c2)cc(Cl)c2nonc12 | i | -15.8 | i | i
O=C(c1ccco1)N1CCN(Cc2nnnn2C2CCCCC2)CC1 | i | i | nt | nt
COc1ccc(/C=N/NC(=S)SC)cc1OC | i | i | nt | nt
COc1ccc(CC(=O)Nc2ccccc2N2CCOCC2)cc1OC | i | i | nt | nt
Cc1cc(Cl)ccc1OC(C)C(=O)NC(C)C1CCCO1 (configuration not stated) | nt | i | 56% | i
COC(=O)c1c(NC(=O)c2ccc(C)c(S(=O)(=O)Nc3ccccc3C)c2)sc2c1CCCC2 | nt | i | nt | nt
COC(=O)CSc1nc(C2CC2)cc(C(F)(F)F)c1C#N | i | i | nt | nt
C=CCn1c(SCc2ccc(C(=O)OC)cc2)nnc1-c1sc(N)nc1C | i | i | nt | nt
CCn1c(SCc2cccc(F)c2)nnc1-c1ccncc1 | i | i | nt | nt
Cc1nn(C2CCS(=O)(=O)C2)c(C)c1C=O (configuration not stated) | i | i | nt | nt
CC(C)[C@H](NC(=O)N1CCn2c1nc1ccccc12)C(=O)NCC1CCCO1 (some centres not stated) | nt | i | nt | nt
Clc1cccc(CN2CCC(Cc3ccccc3)CC2)c1 | nt | i | 71% | i
COc1cccc(/C=C/C(=O)NCC2CCCCC2)c1 | nt | i | nt | nt
COc1cc(OC)c(NS(=O)(=O)c2c(C)[nH]c(=O)[nH]c2=O)cc1Cl | nt | i | nt | nt
COc1ccc(C2(O)CN(c3ccccc3)C3=[N+]2CCS3)cc1OC (configuration not stated) | nt | i | nt | nt
CN(Cc1ccccc1F)C(=O)c1sccc1-c1ccccc1 | nt | i | 54% | i
SMILES | KCNQ2 pot | KCNQ2 inh | Kir21 confirm | HEK293 ctr | others
O=S1(=O)CCOCCN1Cc1ccc(Cl)cc1Cl | nt | i | nt | nt
CCOc1cc(CNCCO)cc(Br)c1OCc1ccc(Cl)cc1Cl | i | -13 | 21.0% | i
O=C(Nc1c(-c2ccccc2)nc2ccccn12)c1ccco1 | i | i | nt | nt
O=C(c1ccccc1)c1ccc(OCC(O)CNCc2ccc(F)cc2)cc1 (configuration not stated) | nt | i | 25.5% | i
COc1ccc(C(=O)Nc2cc3c(cc2OC)CCCC3)cc1Br | nt | i | nt | nt
NC(=O)C1=C[C@@H](C2CCCCC2)C[C@@H](OCc2ccc(CO)cc2)O1 | i | i | 52.0% | i
CC(C(=O)NCc1cccnc1)c1ccc([N+](=O)[O-])cc1 (configuration not stated) | nt | i | nt | nt
Cc1ccc(-n2ncc3c2CCCC3NC(=O)CCc2cnccn2)cc1C (configuration not stated) | nt | i | nt | nt
O=C(Nc1sc2c(c1C(=O)O)CCCC2)c1cccc(Cl)c1 | 5.44 | i | i | i | CHO-K1 Tl ctr=i;KCNQ1 pot spec=i;KCNQ2 pot confirm=4.9;Kir21 spec=i;KCNQ2 W236L pot=i
COCc1ccc(CN2CCCCC2C(=O)Nc2ccc(Oc3ccccc3)nc2)o1 (configuration not stated) | nt | i | nt | nt
COCc1ccc(CN2CCCC(C(=O)Nc3ccccc3-c3ccc(OC)cc3)C2)o1 (configuration not stated) | i | i | nt | nt
CN(C)CCCN1c2ccc([N+](=O)[O-])cc2CCc2cc([N+](=O)[O-])ccc21 | nt | i | nt | nt
COc1cccc(CNC(=O)CS(=O)(=O)Cc2nc(-c3ccc(C)cc3)oc2C)c1OC | nt | i | nt | nt
COc1cccc(C(=O)NNC2=C(C(=O)C(F)(F)F)CCC2)c1 | 6.4 | i | i | i | CHO-K1 Tl ctr=3.0;KCNQ1 pot spec=i;KCNQ2 pot confirm=21;Kir21 spec=i;KCNQ2 W236L pot=i
O=C(CCC(=O)N1CCOc2ccc(Cl)cc21)NCCCN1CCN(Cc2ccccc2)CC1 | i | i | nt | nt
CCCN1C(=O)/C(=C/c2ccc(C)s2)NC1=S | 15 | i | i | 216% | CHO-K1 Tl ctr=i;KCNQ1 pot spec=i;KCNQ2 pot confirm=66;Kir21 spec=i;KCNQ2 W236L pot=i
COc1ccc(OC)c(CNS(=O)(=O)c2cn(C)cn2)c1 | i | i | nt | nt
CC12CCC(=O)N1C(C(=O)Nc1nc3ccc(S(C)(=O)=O)cc3s1)CS2 (configuration not stated) | i | i | nt | nt
COc1c(S(=O)(=O)NCCCN2CCOCC2)ccc(Cl)c1Cl | i | i | nt | nt
COc1cc(OC)cc(C(=O)Nc2cccnc2)c1 | i | i | nt | nt
Cc1[nH]n(-c2ccccc2)c(=O)c1S(=O)(=O)c1ccccc1 | nt | i | 28.5% | i
Oc1c(Cl)cc(Cl)cc1C=Nc1ccc2c(c1)OCCO2 | 8.5 | i | i | i | CHO-K1 Tl ctr=92;KCNQ1 pot spec=i;KCNQ2 pot confirm=i;Kir21 spec=i;KCNQ2 W236L pot=i
COC(=O)c1sccc1NC(=S)N1CC(C)CC(C)C1 (configuration not stated) | nt | i | nt | nt
O=C(NC(=S)Nc1ccccc1N1CCOCC1)c1sc2ccccc2c1Cl | i | i | nt | nt
O=C1NC(CCc2ccccc2)C(=O)N1CCOc1cccc(Br)c1 (configuration not stated) | nt | i | nt | nt
SMILES | KCNQ2 pot | KCNQ2 inh | Kir21 confirm | HEK293 ctr | others
Cc1ccc(S(=O)(=O)CCC(=O)OCc2cc(C)ccc2C)cc1 | nt | i | nt | nt
CCc1ccc(OCCCCN(C)Cc2ccccc2)cc1 | nt | i | 26% | i
CC(=O)NCCc1ccc(S(=O)(=O)Nc2ccc(NC(=O)c3ccc(F)cc3)cc2)cc1 | i | i | nt | nt
Cc1ccc(C(=O)N2CCN(S(=O)(=O)c3ccc(Br)cc3)CC2)o1 | nt | i | nt | nt
O=C(Nc1ccc(CSc2ccccc2)cc1)c1ccco1 | 6.9 | i | i | i | CHO-K1 Tl ctr=76;KCNQ1 pot spec=i;KCNQ2 pot confirm=i;Kir21 spec=i;KCNQ2 W236L pot=i
CNC(=O)c1sccc1SCc1c(Cl)cccc1Cl | nt | i | 46% | i
